Inconclusive results are not listed. Values without a mark were called inactive. Calls of active or inactive are those of the source. The call rests on the fitted dose curve; in most records, active means well fitted cell-killing curve with a large enough effect in the repeat runs; inconclusive means weak or mixed curves, or effect the other way; inactive means no such curve, though single readings can be large or run the other way.
Assay: qHTS assay for small molecule activators of the heat shock response signaling pathway - cell viability counter screen (AID 743209); further: nearly all actives have a fitted effect of over 50% in size
Conditions: HSE-bla HeLa viability, CellTiter-Glo luminescence, 5 h; series mostly up to 62.6 µM; activity change, negative = cytotoxicity: at the top concentration
Excerpt: U.S. Tox21 Program National Center for Advancing Translational Sciences [NCATS] NIH Chemical Genomics Center [NCGC] U.S. Environmental Protection Agency [EPA] National Institutes of Environmental Health Sciences [NIEHS] National Toxicology Program [NTP] U.S. Food and Drug Administration [FDA] Tox21 Assay Overview: Various chemicals, environmental and physiological stress conditions may lead to the activation of heat shock response/ unfolded protein response (HSR/UPR). There are three heat shock transcription factors (HSFs) (HSF-1, -2, and -4) mediating transcriptional regulation of the human HSR. To identify the compounds that activate HSR signaling, HSE-bla HeLa cell line (Invitrogen, Carlsbad, CA, USA) containing a beta-lactamase reporter gene under the control of the heat shock response elements was used to screen Tox21 10K compound library. The cytotoxicity of the Tox21 compound library against the HSE-bla HeLa cell line was tested in parallel by measuring the cell viability using CellTiter-Glo assay (Promega, Madison, WI) in the same wells.
Tox21 Assay Protocol Summary: The CellSensor HSE-bla HeLa cells (Invitrogen, Carlsbad, CA, USA) were dispensed at 1500 cells/6uL/well into 1536-well black wall/clear bottom plates using a Multidrop combi (Thermo Fisher Scientific, Waltham, MA) dispenser. After the assay plates were incubated at 37 C and 5% CO2 overnight, 23 nL of compounds dissolved in DMSO, positive controls or DMSO only was transferred to the assay plate by a Pintool station (Kalypsys, San Diego, CA). The plates were incubated at 37 C for 5 h. After 1 uL of LiveBLAzerTM B/G FRET substrate was added using a Flying Reagent Dispenser (FRD, Beckman Coulter, Indianapolis, IN, USA), the plates were incubated at room temperature for 2.5 h, and fluorescence intensity was measured by an Envision plate reader (PerkinElmer, Shelton, CT). For cell viability readout that measures cytotoxicity, 3 ul/well of CellTiter-Glo reagent was added into the assay plates using a FRD. After 30 min incubation at room temperature, the luminescence intensity in the plates was measured using a ViewLux (PerkinElmer) plate reader.
On the % scale 0 is the no-effect control and ±100 the full control effect.

Row | Compound | activity change, negative = cytotoxicity | Potency
1 | C[C@H](CS)C(=O)N1CCC[C@H]1C(=O)O | 14.8% | –
2 | CCOC(=O)C(C)O (stereo not given) | 26.5% [at 81.1 µM] | –
3 | CC1=C2[C@@H]([C@H](C)CC[C@H]2/C=C(\C)C(=O)O)[C@H](O)C1 | 1.23% | –
4 | Cc1ccc(Nc2c(F)cccc2Cl)c(CC(=O)O)c1 | -3.01% | –
5 | O=S(=O)(Cl)c1c(Cl)cccc1Cl | 5.21% | –
6 | CNc1c2c(nn1C)CCCC2 | -20.7% | –
7 | CC(C(=O)O)c1ccc(C(=O)c2cccs2)cc1 (stereo not given) | 0.82% | –
8 | O=c1[nH][nH]c(=O)c2cc([N+](=O)[O-])ccc12 | -5.52% [at 81.1 µM] | –
9 | CC(C)(C)NCC(O)COc1cccc2c1C[C@H](O)[C@H](O)C2 (stereo not given in full) | 13.1% | –
10 | CC1=CC[C@@H]2C[C@H]1C2(C)C | -3.23% [at 13.2 µM] | –
11 | Nc1ccc(F)cc1 | -9.94% [at 81.1 µM] | –
12 | CC1CCCC(=O)C1=O (stereo not given) | 1.08% | –
13 | Cc1cc(CCC(=O)OCCOCCOCCOC(=O)CCc2cc(C)c(O)c(C(C)(C)C)c2)cc(C(C)(C)C)c1O | 1.39% | –
14 | CC(=O)NNC(C)=O | -1.81% [at 81.1 µM] | –
15 | C[C@@H]1[C@H](O)[C@@H](C)/C=C/C=C\C=C\C=C\C=C\C=C\C=C\[C@H](O[C@@H]2O[C@H](C)[C@@H](O)[C@H](N)[C@@H]2O)C[C@@H]2O[C@](O)(C[C@@H](O)C[C@@H](O)[C@H](O)CC[C@@H](O)C[C@@H](O)CC(=O)O[C@H]1C)C[C@H](O)[C@H]2C(=O)O (stereo in doubt) | -10.1% | –
16 | O=C(c1ccccc1)C1CCC1 | -7.65% | –
17 | ClC1=C(Cl)C1(Cl)Cl | -7.03% [at 81.1 µM] | –
18 | O=C(O)c1cccc(Oc2ccccc2)c1 | 1.05% | –
19 | O=NN(CCCl)C(=O)NCCCl | -1.13% | –
20 | CC/C=C\C/C=C\C/C=C\CCCCCCCC(=O)OCC | -9.18% [at 81.1 µM] | –

Row | Compound | activity change, negative = cytotoxicity | Potency
21 | CCOc1ncc(F)c(=O)[nH]1 | -0.705% | –
22 | C=CC(=O)O | 2.8% | –
23 | O=c1[nH]c2cc(C(F)(F)F)c(N3CCOCC3)cc2n(CP(=O)(O)O)c1=O | -2.96% | –
24 | CCNc1nc(N)nc(Cl)n1 | 5.51% | –
25 | CCSC(=O)N(CC)CC | -12.5% | –
26 | O=P(O)(O)Oc1ccccc1 | -3.27% | –
27 | c1ccc(CNc2ncnc3c2ncn3C2CCCCO2)cc1 (stereo not given) | 11.8% | –
28 | COc1cc(NS(=O)(=O)c2ccc(N)cc2)nc(C)n1 | 2.88% | –
29 | CC(C)(C)C1(CCc2ccc(Cl)cc2)CO1 (stereo not given) | -0.724% | –
30 | O=C(O)CNC(=O)c1ccccc1I | -3.12% | –
31 | O=C1OC(=O)c2c(Br)c(Br)c(Br)c(Br)c21 | -0.311% | –
32 | COc1ccc2nc(S(=O)Cc3ncc(C)c(OC)c3C)[nH]c2c1 (stereo not given) | – | inactive
33 | CC(C)OC(=O)c1ccccc1C(=O)OC(C)C | -17.7% | –
34 | CCN(CC)CCOc1ccccc1C(=O)CCc1ccccc1 | -20.6% | –
35 | O=C(NC(Cc1cc(=O)[nH]c2ccccc12)C(=O)O)c1ccc(Cl)cc1 (stereo not given) | 9.62% | –
36 | CCOC(=O)c1ccc(NC(=O)CN2CCCCC2)cc1 | -7.03% | –
37 | C/C(C=O)=C\c1ccccc1 | 6.01% | –
38 | Cc1ccc2nc(N)[nH]c(=O)c2c1Sc1ccncc1 | 1.41% | –
39 | CCN(CC)c1cccc(O)c1 | 6.43% [at 81.1 µM] | –
40 | CNC1CCCN(c2c(F)cc3c(=O)c(C(=O)O)cn(C4CC4)c3c2OC)C1 (stereo not given) | 8.59% | –
